Values without a mark were called inactive. The source made the active and inactive calls. The call rests on the fitted dose curve; in most records, active means well fitted activation curve with a large enough effect in the repeat runs; inconclusive means weak or mixed curves; inactive means flat fitted curve, though single readings scatter.
On the % scale 0 is the no-effect control and ±100 the full control effect.

A short description of the assay: A CellTox Green Cytotoxicity Assay to monitor cytotoxicity in HepG2 cells - 0 hour (AID 1224882). Further: nearly all actives have a fitted effect of over 35% in size. The conditions noted are these: CellTox Green fluorescence; series mostly up to 76.8 µM. From the text: National Center for Advancing Translational Sciences [NCATS]
NIH Chemical Genomics Center [NCGC]
U.S. Environmental Protection Agency [EPA]
National Institutes of Environmental Health Sciences [NIEHS]
National Toxicology Program [NTP]
Cell-based models are critical for drug discovery. Determining the natural cytotoxic effects resulting from test compounds is an essential research activity. A CellTox Green Cytotoxicity Assay to monitor cytotoxicity in real time of continues cell culture during 40 hours of the compound treatment was used to screen Tox21 10K library compounds in HepG2 cells. CellTox Green Cytotoxicity Assay is a nonlytic, homogeneous, biofluorescent method to measure cytotoxicity in cell culture after experimental manipulation. The assay system uses a proprietary asymmetric cyanine dye that is excluded from viable cells but preferentially stains the dead cell's DNA. […] Viable cells produce no appreciable increases in fluorescence. Therefore, the fluorescence signal produced by the binding interaction with dead cell DNA is proportional to cytotoxicity.
The mixture of HepG2 cell suspension and reagents were dispensed at 600cells/6 ul/well in 1536-well tissue culture treated black solid bottom plates using a Multidrop dispenser. After the assay plates were incubated at a 37 C/5% CO2 incubator for 5 hours, 23 nL of compounds dissolved in DMSO, positive and negative controls was transferred to the assay plate by a pintool work station. The plates were incubated at 37 C for 40 hours. The fluorescence intensity were measured at 0h, 8h, 16h, 24h, 32h and 40h time points using ViewLux plate reader during compound treatment.
Take `OCCC(F)(F)C(F)(F)C(F)(F)C(F)(F)C(F)(F)C(F)(F)C(F)(F)C(F)(F)F`: the call was inactive. For the molecule `CC(=O)OC(C)OC(=O)C(C)c1ccc(-c2ccccc2)c(F)c1` (stereo not given), the molecule was called inactive.

Turning to `COc1ccc(OC)c(Cl)c1`, the call was inactive.

With `C[C@@H](Oc1ccc(CNC(=O)c2cccnc2Oc2ccc3c(c2)OCO3)c(F)c1)C(=O)O`, the outcome was inactive. On to `C=C(C)C(=O)OCC(C)(C)COC(=O)C(=C)C`, for which the molecule was called inactive. Regarding `CC/C=C\CC1=C(C)CCC1=O`, the molecule was called inactive. As to `CCOc1cc(NC(C)=O)ccc1C(=O)OC`, the call was inactive. Same read-out and setting: for `CCCCN` the value was “inactive”; for `CCCCCCOc1ccccc1C(N)=O`, “inactive”. As to `CC(CO)c1ccccc1` (stereo not given), the call was inactive. Take `COC(=O)CCCCCCCC(=O)OC`: the call was inactive.

`CCC(CC)CO`: the call was inactive. Turning to `CCCCCCCCSCC`, the result was inactive.

For `N#Cc1ccc(C(=O)O)cc1`, the molecule was classed as inactive.

Take `Nc1ccc([N+](=O)[O-])c(N)c1`: the molecule was classed as inactive. Still for that read-out and setting: for `CC(N)C(=O)OC(C)(C)Cc1ccc(Cl)cc1` (stereo not given) the value was “inactive”; for `O=C1c2ccccc2C(=O)C1c1ccccc1`, “inactive”. `CC(C)=CCOC(=O)c1ccccc1`: the call was inactive. Consider `CCCCCCCCCC(C)=O`, for which the result was inactive. Still for that read-out and setting: the result for `COc1ccc2nc(SCc3ncc(C)c(OC)c3C)[nH]c2c1` reads “inactive”; that for `CN(CCOc1ccc(NS(C)(=O)=O)cc1)CCc1ccc(NS(C)(=O)=O)cc1`, “inactive”. For `CCOC(=O)CC(=O)c1ccccc1`, the molecule was called inactive.

Take `CCCCCOC(=O)CCC`: the result was inactive. In the case of `Nc1cccc(O)c1`, the molecule was called inactive. In the case of `C=C(C)C(=O)OCc1ccccc1`, the outcome was inactive. `CC(=O)Nc1ccc(S(=O)(=O)Nc2ccc([N+](=O)[O-])cc2)cc1`: the molecule was classed as inactive.

Regarding `CC(C(=O)O)c1ccc2c(c1)CC(=O)c1ccccc1S2` (stereo not given), the molecule was classed as inactive. For the molecule `Brc1ccc(-c2ccccc2)cc1`, the call was inactive.

With `COc1ccc(Br)c(C)c1`, the molecule was classed as inactive.

Regarding `CCOC(=O)[C@H](CCc1ccccc1)N[C@@H](C)C(=O)N1C(=O)N(C)C[C@H]1C(=O)O`, the result was inactive. Same read-out and setting: for `CC(CC=O)CCCC(C)(C)O` (stereo not given) the value was “inactive”; for `COc1cc(NS(=O)(=O)c2ccc(N)cc2)nc(OC)n1`, “inactive”. `Cc1nc2n(c(=O)c1CCN1CCC(c3noc4cc(F)ccc34)CC1)CCC[C@H]2O`: the cytotoxicity is -4% [at 15.8 µM]. Turning to `CC[C@H](C)C(=O)O[C@H]1C[C@H](O)C=C2C=C[C@H](C)[C@H](CC[C@@H](O)C[C@@H](O)CC(=O)O)[C@H]21`, the molecule was called inactive. In the case of `CCCCCCCCC1CCC(=O)O1` (stereo not given), the outcome was inactive. `CCc1ccc(C=O)cc1`: the outcome was inactive. With `Cc1cccc(C)c1OCC(C)N` (stereo not given), the molecule was classed as inactive. With `C[C@H](N)[C@H](O)c1cccc(O)c1`, the outcome was inactive. On to `CC(CN)CC(C)(C)CCN` (stereo not given), for which the molecule was called inactive. The same measure, in the same setting: the result for `On1nnc2ccccc21` reads “inactive”.

(Values after PubChem BioAssay (Tox21).)
